Data from PubChem BioAssay (NCATS).
Results filed as inconclusive are left out. Activity calls are given as the source filed them. The call rests on the fitted dose curve; in most records, active means well fitted cell-killing curve with a large enough effect; inconclusive means small, poorly fitted or top-dose-only effect, or effect the other way; inactive means no such curve, though single readings can be large or run the other way.

Test: Quantitative High-Throughput drug screen in 47 multiple myeloma cell lines against the NCATS MIPE library collection: KMS20_JCRB cell viability assay (AID 1918973); further: nearly all actives have a fitted effect of over 45% in size
Details: CellTiter-Glo ATP, 48 h; series mostly up to 45.8 µM
Outline: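 CellTiter-Glo luminescence (ATP) after 48 h compound exposure, 37C/5% CO2; 500 cells/well; MIPE 4.0 approved/investigational drugs pinned in; DMSO = 100%, media only = 0% viability.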
Potency means the concentration at half of the fitted maximal effect.

Structure (SMILES)	Potency
CC(C)N(CCNC(=O)CN1CCCC1=O)C(C)C	inactive
CC[C@@]1(O)C(=O)OCc2c1cc1n(c2=O)Cc2cc3ccccc3nc2-1	209 nM (active)
O=S(=O)(CC1CS1)c1ccc(Oc2ccccc2)cc1 (stereo not given)	14800 nM (active)
CO[C@H]1CCC(O[C@H]2C[C@H]([C@]3(C)CC[C@]4(C[C@H](O)[C@@H](C)[C@@H]([C@@H](C)C=C(C)C(=O)[C@H](C)C[C@H](C)C(=O)O)O4)O3)O[C@]3(O[C@@H]([C@H]4O[C@@](O)(CO)[C@H](C)C[C@H]4C)C[C@H]3C)[C@H]2C)O[C@H]1C (stereo not given in full)	235 nM (active)
Cc1c(C(=O)Nc2cccc(C(F)(F)F)c2)cc(-c2ccccc2)n1CCCN1CCOCC1	16600 nM (active)
CCN(CC)C(=O)c1ccc(C2=CC3(CCNCC3)Oc3cccc(O)c32)cc1	inactive
O=c1[nH]c2ccccc2n1C1CCN(Cc2ccc(-c3[nH]c4cc5ncnc5cc4nc3-c3ccccc3)cc2)CC1	2350 nM (active)
C[C@]12COC(=O)C[C@@H]1CC[C@@H]1[C@H]2CC[C@@]2(C)[C@H]1CC[C@]2(C)O	inactive
CC(C)N[C@@H]1CCn2c(=O)[nH]c3cccc(c32)[C@@H]1O	10500 nM (active)
C[C@@]12OC(=O)[C@]1([C@@H](O)[C@@H]1C=CCCC1)NC(=O)[C@H]2CCCl	29.6 nM (active)
COc1cc([C@@H]2c3cc4c(cc3[C@@H](O)C3COC(=O)C32)OCO4)cc(OC)c1O (stereo not given in full)	66.2 nM (active)
CSCC[C@@H](NC(=O)[C@@H](Cc1ccccc1)NC(=O)CNC(=O)CNC(=O)[C@@H](N)Cc1ccc(O)cc1)C(=O)O	inactive
C[C@@H]1O[C@@H](O[C@@H]2C=C3CC[C@@H]4[C@@H](CC[C@]5(C)[C@H](c6ccc(=O)oc6)CC[C@@]45O)[C@@]3(C)CC2)[C@H](O)[C@H](O)[C@H]1O	18.7 nM (active)
C#C[C@]1(O)C=C[C@@H]2[C@@H]3CCC4=CC(=O)CC[C@@H]4[C@H]3CC[C@@]21CC	inactive
CC=C(C)C(=O)N[C@@H](c1ccccc1)[C@@H](O)C(=O)O[C@H]1C[C@@]2(O)[C@@H](OC(=O)c3ccccc3)[C@@H]3[C@]4(OC(C)=O)CO[C@@H]4C[C@H](O)[C@@]3(C)C(=O)[C@H](OC(C)=O)C(=C1C)C2(C)C	inactive
